Source: PubChem BioAssay (NCATS)
Results filed as inconclusive are left out. A call without a number means that no potency is given here. Unmarked numbers belong to inactive results. The source made the active and inactive calls. The call rests on the fitted dose curve; in most records, active means well fitted curve in the direction sought with a large enough effect; inconclusive means small, poorly fitted or top-dose-only effect, or another doubt; inactive means no such curve, though single readings can be large; an effect the other way counts as inactive or inconclusive.

What was measured:
Tov-21-G = test: Primary qHTS to identify gynecologic anti-cancer compounds using libraries of approved drugs and bioactive compounds (AID 1345084); settings: Gynecologic cancer cell panel viability, ATPlite luminescence, 48 h; series mostly up to 57.5 µM; further: nearly all actives have a fitted effect of over 55% in size
In short: (§1)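 Five-point cytotoxicity, 48 h drug exposure at 37 C, 5% CO2, on cells seeded 16 h beforehand. ATP content read by ATPlite luminescence.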

Tov112D = test: as above; settings: Gynecologic cancer cell panel viability, ATPlite luminescence, 48 h; series mostly up to 57.5 µM
In short: as §1

[1] = qHTS assay to identify inhibitors of the type 1 interferon - major histocompatibility complex class I in skeletal muscle: Counter screen cell viability and HiBit confirmation (AID 1347412); settings: iHSKM muscle cells + IFN-b, HiBiT or CellTiter-Glo, 24 h; for activity change, negative = inhibition: Viability, at 45.9 µM (top of the series); for Potency: HiBiT; on all read-outs here: nearly all actives have a fitted effect of over 60% in size
In short: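 Human myoblast knock-in line, 4.0 ng/ml IFN-beta stimulation, 24 h compound treatment. Endpoints: HiBiT lytic luminescence (HLA-B level) and CellTiter Glo (ATP). Dosing 12 concentrations, 3-fold steps, 46 uM highest final.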

[2] = Drug repurposing screens with cells derived from glioblastoma tumor samples (AID 1345199); settings: GBM patient neurospheres viability, ATP luminescence, 48 h; further: nearly all actives have a fitted effect of over 40% in size
In short: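 Four patient lines of CD133+ GBM neurospheres were screened at several concentrations; hits were retested in those lines plus three slower-growing GBM lines, using 48-hour treatment and ATP-based viability.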
Potency means the concentration at half of the fitted maximal effect.

## CC1(C(=O)Nc2ccc(F)nc2)CCCN1c1nc(Nc2cc(C3CC3)[nH]n2)c2cccn2n1 (centres undefined)
Tov-21-G
  Potency: 14.1 µM (active)
Tov112D
  Potency: inactive

## Cc1ccnn1-c1ccc(C(=O)N2CCN(S(=O)(=O)c3ccc(Cl)c(C(F)(F)F)c3)CC2)cc1
Tov-21-G
  Potency: inactive
Tov112D
  Potency: inactive

## CCc1c[nH]c2ncnc(N3CC[C@](N)(CNC(=O)c4ccc(F)cc4F)C3)c12
Tov-21-G
  Potency: 1 µM (active)
Tov112D
  Potency: inactive

## CCCOc1ccc(CCc2nc3cc(-c4c(C)noc4C)ccc3n2CCN2CCOCC2)cc1
Tov-21-G
  Potency: inactive
Tov112D
  Potency: inactive

## Fc1ccc(-c2nc(-c3c(F)cccc3F)[nH]c2-c2ccncc2)cc1
Tov-21-G
  Potency: inactive
Tov112D
  Potency: inactive

## CC(C)(F)CC(NC(c1ccc(-c2ccc(S(C)(=O)=O)cc2)cc1)C(F)(F)F)C(=O)NC1(C#N)CC1 (centres undefined)
Tov-21-G
  Potency: inactive
Tov112D
  Potency: inactive

## CC(CCC1(O)OC2CC3C4CC=C5CC(O[C@@H]6O[C@H](CO)[C@@H](O[C@@H]7O[C@@H](C)[C@H](O)[C@@H](O)[C@H]7O)[C@H](O)[C@H]6O[C@@H]6O[C@@H](C)[C@H](O)[C@@H](O)[C@H]6O)CCC5(C)C4CCC3(C)C2C1C)CO[C@@H]1O[C@H](CO)[C@@H](O)[C@H](O)[C@H]1O (some centres undefined)
Tov-21-G
  activity change, negative = cytotoxicity: -14.2% [at 11.6 µM]
Tov112D
  activity change, negative = cytotoxicity: -1.44% [at 11.6 µM]

## Cc1nc(Nc2cnn(C3CCNCC3)c2)nc2c1N(C)C(=O)c1cc3ccccc3cc1N2C
Tov-21-G
  Potency: inactive
Tov112D
  Potency: inactive

## C=C1C(=O)O[C@@H]2C[C@H](C)C3=CC(=O)[C@H](O)[C@@]3(C)C[C@H]12
Tov-21-G
  Potency: inactive
Tov112D
  Potency: inactive

## CCc1cnc(N2CCC(c3nc(COc4ccc(-n5cnnn5)cc4)cs3)CC2)nc1
Tov-21-G
  Potency: inactive
Tov112D
  Potency: inactive

## CC(C)c1ccccc1OC(=O)NCCc1ccc2ccccc2c1
Tov-21-G
  Potency: inactive
Tov112D
  Potency: inactive

## CN1CCN(c2ccc(OC(F)(F)F)c(Nc3ncc4c(n3)-c3c(c(C(N)=O)nn3CCO)CC4)c2)CC1
Tov112D
  Potency: 0.316 µM (active)

## COc1ccc2c(c1O[C@H]1CCNC1)CCC2
Tov-21-G
  Potency: inactive
Tov112D
  Potency: inactive

## Nc1nc2c(cnn2CCCc2ccc(O)cc2)c2nc(-c3ccco3)nn12
Tov-21-G
  Potency: inactive
Tov112D
  Potency: inactive

## Nc1c(S(=O)(=O)c2ccccc2)c2nc3ccccc3nc2n1-c1ccc(F)cc1
Tov-21-G
  Potency: inactive
Tov112D
  Potency: inactive

## COC(=O)c1cc(Br)cnc1N1CCC(NC2CCCCC2)C(O)C1 (centres undefined)
Tov-21-G
  Potency: inactive
Tov112D
  Potency: inactive

## C[C@@H](c1ccc2nccn2c1)n1nnc2ncc(-c3cnn(C)c3)nc21
Tov-21-G
  Potency: inactive
Tov112D
  Potency: inactive

## C=CC(=O)Nc1ccc2ncnc(Nc3cccc(Br)c3)c2c1
Tov-21-G
  Potency: 10 µM (active)
[1]
  activity change, negative = inhibition: -0.162%

## CC(C)(N)c1ncc(-c2ccc(OC(F)(F)F)cc2)[nH]1
Tov-21-G
  Potency: inactive
Tov112D
  Potency: inactive

## N#Cc1ccc(-c2ccc(S(=O)(=O)Nc3cccc(N)n3)cc2)cc1
Tov-21-G
  Potency: inactive
Tov112D
  Potency: inactive

## CC1(C)CCC(C)(C)c2cc(C#Cc3ccc(C(=O)O)cc3)ccc21
Tov-21-G
  Potency: inactive
Tov112D
  Potency: inactive

## COc1ccc(CCc2nc3cc(-c4c(C)noc4C)ccc3n2CC(C)N2CCOCC2)cc1Cl (centres undefined)
Tov-21-G
  Potency: inactive
Tov112D
  Potency: inactive

## CC(C)c1ccc(NC(=O)c2cccs2)c(-c2nc3ccccc3[nH]c2=O)c1
Tov-21-G
  Potency: inactive
Tov112D
  Potency: inactive

## Cc1[nH]c2ccccc2c1CCNCc1ccc(/C=C/C(=O)NO)cc1
Tov-21-G
  Potency: 0.708 µM (active)
Tov112D
  Potency: 0.316 µM (active)
[1]
  Potency: 0.0625 µM (active)
  activity change, negative = inhibition: -25.2%

## S=C(c1ccc(-c2ccc(Cl)c(Cl)c2)o1)N1CCCCC1
Tov-21-G
  Potency: inactive
Tov112D
  Potency: inactive

## O=C(Nc1nnc(-c2ccc3c(c2)OCCO3)o1)C1CCCCC1
Tov-21-G
  Potency: inactive
Tov112D
  Potency: inactive

## CCOc1cn(-c2ccc(F)cc2C)nc1C(=O)Nc1ccc(Oc2ccnc3cc(OC)c(OC)cc23)c(F)c1
Tov-21-G
  Potency: inactive
Tov112D
  Potency: inactive

## O=c1ccc2ccc(OCCCCN3CCN(c4cccc5sccc45)CC3)cc2[nH]1
Tov-21-G
  Potency: inactive
Tov112D
  Potency: inactive

## C=C1C(=O)OC[C@@H]1C/C=C(\C)CC1CC(C)C(=O)O1 (some centres undefined)
Tov-21-G
  Potency: inactive
Tov112D
  Potency: inactive

## CC(O)(C(=O)O)C1CCC2(C)C1CCC1(C)C2CCC2C3(C)CCC(O)C(C)(COC4OC(CO)C(O)C(O)C4O)C3CCC21C (centres undefined)
Tov112D
  Potency: 8.91 µM (active)

## O=C1Nc2nc(-c3c(O)cccc3OCC3CC3)cc([C@@H]3CCCNC3)c2CO1
Tov-21-G
  Potency: 14.1 µM (active)
Tov112D
  Potency: 22.4 µM (active)
[1]
  Potency: 7.01 µM (active)
  activity change, negative = inhibition: -25%

## CCc1ccc(-c2nc(CSCC(=O)NCCc3ccccc3)c(C)o2)cc1
Tov-21-G
  Potency: inactive
Tov112D
  Potency: inactive

## CCC(CC)C(c1ccc(Nc2nc3ccccc3s2)cc1)n1cncn1 (centres undefined)
Tov112D
  Potency: 22.4 µM (active)

## COc1cc(N2CCOCC2)ccc1NC(=O)c1csc(-c2cccnc2)n1
Tov112D
  Potency: inactive

## Cc1[nH]c(/C=C2\C(=O)Nc3cc(-c4ccccc4)ccc32)c(C)c1CCC(=O)O
Tov112D
  Potency: inactive

## CCC(=O)Oc1ccc2c(c1)CC[C@@H]1[C@@H]2CC[C@]2(C)[C@@H](OC(=O)CC)CC[C@@H]12
[2]; at 45.9 µM (top of the series), tumour line B
  activity, negative = cell killing: -0.785%
[2]; at 45.9 µM (top of the series), tumour line D
  activity, negative = cell killing: -16.9%
[2]; at 46.1 µM (top of the series), tumour line C
  activity, negative = cell killing: -12.6%
[2]; tumour line A
  Potency: 12.6 µM (active)

## CC1(C)CC[C@]2(C(=O)O)CC[C@]3(C)C(=CCC4[C@@]5(C)C[C@@H](O)[C@H](O)C(CO)(CO)C5CC[C@]43C)C2[C@@H]1O (some centres undefined)
Tov112D
  Potency: 7.94 µM (active)
